Bioassay records as filed in PubChem.
Most compounds without a hit are left out; they make up all but 2.9% or so of the library.
D3 antag: qHTS of D3 Dopamine Receptor Antagonist: qHTS. D(3) dopamine receptor (Homo sapiens), P35462. D3R cells, DiscoveRx beta-arrestin luminescence, antagonist mode; stronger effect = lower value. max response, negative = inhibition, %. 2.5% of 360,000 active; in the data active means max response below about -50%; inconclusive means no clear call, values can overlap the other calls
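Cells plated overnight at 1500 cells/well, then exposed to library compounds with dopamine controls for 90 minutes at 37 degrees C. DiscoveRx reagent added for 30–60 minutes at room temperature; luminescence read, quantitative HTS format.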
Rango dissoc inh: qHTS Assay for Inhibitors of RanGTP induced Rango (Ran-regulated importin-beta cargo) - Importin beta complex dissociation; Biochemical FRET Rango-importin beta, RanGTP-induced dissociation; 0.071% of 340,000 active; Snurportin-1 (Homo sapiens) + GTP-binding nuclear protein Ran (Homo sapiens) + Importin …; Potency, µM (top dose mostly 46.1 µM); further: nearly all actives have a fitted effect of over 45% in size
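Quantitative HTS using a FRET biosensor: 0.1 uM Rango, 0.25 uM importin beta, 0.6 uM Ran, 2 mM GTP, 0.2 uM RCC1 final, PBS with DTT, Tween-20 and BSA. Post-read taken 45 min after Ran addition.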
TSG101-PTAP inh: qHTS Assay for Iinhibitors of HIV-1 Budding by Blocking the Interaction of PTAP/TSG101 | AID 493005, 2010 | 340,000 tested, under 10 active | Fluorescence polarization, FITC-PTAP peptide / Tsg101 binding | Potency, µM (series often up to 115 µM), usual class: inhibitors | Tumor susceptibility gene 101 protein (Homo sapiens), Q99816; active means well fitted inhibition curve with a large enough effect in the main read-out, with a control signal flat, not every such curve was filed as active; inconclusive means small, poorly fitted or top-dose-only effect, or effect the other way, or a change in a side signal; inactive means no such curve, though single readings can be large or run the other way
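Fluorescence anisotropy tracks displacement of a FITC-tagged PTAP peptide (50 nM) from the Tsg101 binding domain (10 uM), following a 20 min room-temperature incubation at pH 7.5.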
Mm-Cpn inhibitor: Inhibitors of TCP-1 ring complex (TRiC) of Methanococcus maripaludis (MmCpn): qHTS; Potency, µM (top dose mostly 76.9 µM), usual class: inhibitors; 0.031% of 330,000 active; AID 504842, 2011; purified Mm-Cpn ATPase, ADP Transcreener TR-FRET; active means well fitted inhibition curve with a large enough effect; inconclusive means small, poorly fitted or top-dose-only effect; further: nearly all actives have a fitted effect of over 80% in size
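Eu-cryptate anti-ADP/ADP-d2 competition gives a ratio inversely related to ADP. Enzyme at 25 nM was pre-exposed to compound for 10 min, then given 10 uM ATP for 30 min, 37°C throughout.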
Rango complex inh: qHTS Assay for Inhibitors of Rango (Ran-regulated importin-beta cargo) - Importin beta complex formation. Importin subunit beta-1 (Homo sapiens), Q14974. Rango CFP/YFP FRET sensor + importin beta, 45 min. Potency, µM (doses to about 92.2 µM). 0.031% of 340,000 active; further: nearly all actives have a fitted effect of over 15% in size
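FRET biosensor (snurportin 1 IBB flanked by EYFP and cerulean), 50 nM, with compound 5 min, then 0.125 microM importin beta in PBS, 1 mM DTT, 0.02% Tween-20, 0.1% BSA. CFP/YFP ratio read after 45 min at room temperature; pre-read flags interference.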
D3 ag: qHTS of D3 Dopamine Receptor Agonist: qHTS. D3R DiscoveRx beta-arrestin cells, luminescence, 90 min. 0.58% of 410,000 active. max activation, %. D(3) dopamine receptor (Homo sapiens), P35462. AID 652048, 2013; in the data active means max activation above about 30%
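Agonist mode: compounds and dopamine controls were applied to plated cells for 90 min at 37 degrees C after an overnight attachment at 1500 cells/well. Luminescent read-out followed 30 - 60 minutes at room temperature with DiscoveRx detection reagent.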
A number is an active result; - = inactive; ? = inconclusive; . = no result shown; ! = a repeat was not active. Unless noted, the call rests on the fitted dose curve.

SMILES | D3 antag | Rango dissoc inh | TSG101-PTAP inh | Mm-Cpn inhibitor | Rango complex inh | D3 ag
CC(C)(C)C(=O)NCCc1csc2nc(-c3ccc(F)cc3)nn12 | . | . | . | . | . | -
COc1ccc(C)cc1NC(=O)CN1C(=O)CCc2cc(S(=O)(=O)N3CCOCC3)ccc21 | . | . | . | . | . | -
COC(=O)c1cc(Cl)c(NC(=O)c2ccc(F)cc2)cc1OC | - | - | - | - | - | -
O=C(COC(=O)c1cccc(S(=O)(=O)N2CCc3ccccc32)c1)Nc1ncc(C(F)(F)F)cc1Cl | -57 | - | - | - | - | -
CCOC(=O)CSc1nc2ccc(NC(=O)COc3ccccc3)cc2s1 | . | . | . | . | . | -
COc1ccc(OC)c(NC(=O)CN2CCC(C(=O)c3ccc(C)cc3)CC2)c1 | ? | - | - | - | - | -
COC(=O)c1ccc(C)c(NS(=O)(=O)c2ccc(NC(C)=O)cc2)c1 | -55 | - | - | - | - | -
CCOC(=O)c1ccc(NC(=O)C2Cc3ccccc3CN2S(=O)(=O)c2ccc(Cl)cc2)cc1 (stereo not given) | . | . | . | . | . | -
CCOC(=O)c1cc(C)n(CC2CCC(C(=O)Nc3cccc(C)c3)CC2)c1C (stereo not given) | . | . | . | . | . | -
CCCCCCSc1cccc(-c2nc3ccccn3c2NCc2ccccc2)c1 | - | ? | - | - | ? | 96!
O=C(Cn1ncc(Cl)c(Cl)c1=O)c1ccc(Cl)cc1 | -55 | - | - | - | - | -
O=C(Cn1sc2ccccc2c1=O)N1CCN(C(=O)c2ccco2)CC1 | - | - | - | - | - | -
Cn1c(C(=O)N2CCC(C(=O)N3CCN(Cc4ccc5c(c4)OCO5)CC3)CC2)cc2sccc21 | - | - | - | - | - | -
COc1cc(OC)c(OC)cc1/C=C/C(=O)c1ccc(NS(=O)(=O)c2ccc(C)cc2)cc1 | - | ? | - | ? | ? | 30.7
CC(C)Oc1cccc(NC(=O)C2(C)CCCN(C)C2)c1 (stereo not given) | - | . | . | . | . | -
COc1ccc(C(=O)Nc2oc(-c3ccccc3)c(-c3ccccc3)c2C#N)cc1 | -64 | - | - | - | - | -
Cc1onc(-c2ccccc2)c1C(=O)Nc1sc2c(c1C#N)CCC(C)C2 (stereo not given) | - | - | - | - | - | 32
OC(c1ccc(Cl)cc1Cl)C(Cc1cccnc1)n1cncn1 (stereo not given) | -75.3 | - | - | - | - | -
Cc1cccc2nc(-c3ccccn3)c(Nc3ccc(F)cc3)n12 | . | . | . | . | . | -
COC(=O)N/N=C/c1cccnc1 | - | - | - | - | - | -
O=C(COC(=O)/C=C/c1cc(Br)ccc1F)Nc1ccc2[nH]c(=O)[nH]c2c1 | - | - | - | - | - | 88.3
COc1cc(-c2nn3c(COc4ccccc4)nnc3s2)cc(OC)c1OC | - | - | - | - | - | -
COc1cccc(CN2CCN(CC(=O)NCCc3ccccc3)CC2)c1 | - | - | - | - | - | -
Cc1cc(N2CCC(C)CC2)nc2ccc(NC(=O)Cc3ccccc3Br)cc12 | . | . | . | . | . | -
N#Cc1nc(COc2ccc(Br)cc2)oc1N1CCN(Cc2ccccc2)CC1 | - | - | - | - | - | -
SMILES | D3 antag | Rango dissoc inh | TSG101-PTAP inh | Mm-Cpn inhibitor | Rango complex inh | D3 ag
CCOC(=O)C1CCCN(Cc2nc(N)nc(Nc3ccccc3)n2)C1 (stereo not given) | -60.5 | - | - | - | - | -
COc1ccc(OC)c(NC(=O)C23CCC(C)(C(=O)C2)C3(C)C)c1 (stereo not given) | - | - | - | - | - | -
NC(=O)C1CCN(c2nc(-c3ccccc3[N+](=O)[O-])cs2)CC1 | . | . | . | - | . | .
CCOC(=O)c1[nH]c2ccccc2c1NC(=S)Nc1ccccc1 | - | - | - | - | - | -
CCOc1ccc(/C(O)=C2/C(=O)C(=O)N(c3ncccn3)C2c2ccc(C)cc2)cc1 (stereo not given) | - | - | - | - | ? | 31
O=C(O)CCS(=O)(=O)c1nc(-c2cccs2)cc(C(F)(F)F)n1 | - | - | - | - | - | -
CCCCN(CC)CCNC(=O)c1cc2c(=O)n(C)c3ccccc3c2n1C | -73 | - | - | - | - | -
Cc1ccc(NC(=O)CSc2nn(-c3ccccc3)c(=S)s2)cc1S(=O)(=O)N(C)C | -63 | - | - | - | - | -
CCOc1ccc2nc(NS(=O)(=O)c3ccc(NC(C)=O)cc3)sc2c1 | -57 | - | - | - | - | -
CCc1nc(SCC(=O)c2c[nH]c3ccccc23)n[nH]1 | - | - | - | - | - | -
CCNC(=O)C1(C)CCCN(Cc2csc(-c3ccc(Cl)cc3)n2)C1 (stereo not given) | - | . | . | . | . | -
COc1cc(-c2nn3c(Cc4ccccc4)nnc3s2)cc(OC)c1OC | - | - | - | - | - | 31.3
CC(C)(C)c1ccc(OCC(=O)NCC2(N3CCOCC3)CCCCC2)cc1 | . | . | . | . | . | -
CCOC(=O)c1cnc(-n2nc(C)cc2C)nc1NC(C)c1ccccc1 (stereo not given) | -59 | - | - | - | - | -
Cc1cccc(NC(=O)CSc2nc(C)c(CC(=O)c3ccc(Br)cc3)c(C)c2C#N)c1C | -53 | - | - | - | ? | -
OCCN1CCN(c2ncnc3c2c(-c2ccccc2)cn3-c2ccc(F)cc2)CC1 | -74.7 | - | - | - | - | -
NC(=O)C1CCN(c2nc(-c3cccc4ccccc34)cs2)CC1 | . | . | . | - | . | .
CN(C)CCCN1C(=O)c2cccc3cccc(c23)C1=O | - | - | - | - | - | -
COc1ccc(OCC(O)CN2CCN(c3ccc(Cl)cc3)CC2)cc1 (stereo not given) | ? | - | - | - | - | -
COc1ccccc1N1CCN(CCC(=O)Nc2cccc(F)c2)CC1 | -110.9 | . | . | . | . | -
Cn1nnnc1SCC(=O)NNC(=O)c1ccc(F)cc1 | -57 | - | - | - | - | -
CC(CNC(=O)c1ccc(Cn2c(SCc3ccccc3)nc3cccnc32)cc1)c1ccccc1 (stereo not given) | . | . | . | . | . | -
